Screens (PubChem)
The list is not random: actives were taken first. Their share in the collection is about 1.4%.
AID504770 – growth inhibition of E. coli YBA685, primary screen, V. cholerae RctB inhibitors | E. coli YBA685 rctB-dependent plasmid, OD600 growth, 3 h; hits give low values | z-score (concentration not given with the values) | 130,000 compounds, 0.27% hits | AID 504770, 2011; in the data active means z-score below about -2, passing the limit was not always enough
MbtI inh – MbtI salicylate synthase inhibitors, primary screen, biochemical, fluorescence intensity | inhibition, % (no concentration beside the values) | 100,000 compounds, 0.89% hits | P9WFX0 | purified MbtI enzyme, fluorescence intensity read-out | AID 493033, 2011; in the data active means inhibition mostly above about 56%, no sharp cut-off; inactive means mostly below about 77%
Mtb MenB inh – M. tuberculosis MenB inhibitors, primary screen, biochemical, absorbance; MenB enzyme assay, absorbance read-out; inhibition, % (concentration not given with the values); 100,000 compounds, 0.43% hits; AID 540299, 2011; in the data active means inhibition above about 21%, passing the limit was not always enough
Polio RdRp inh – poliovirus RdRp elongation inhibitors, primary screen, biochemical, fluorescence polarization, total intensity; Genome polyprotein (Poliovirus type 1 (strain Mahoney)), P03300; poliovirus polymerase elongation; hits give low values; % elongation, % (compound at 16.7 µg/mL); 150,000 compounds, 0.66% hits; in the data active means % elongation below about 90%
Target sequence (P03300 1749-2209 limits assumed): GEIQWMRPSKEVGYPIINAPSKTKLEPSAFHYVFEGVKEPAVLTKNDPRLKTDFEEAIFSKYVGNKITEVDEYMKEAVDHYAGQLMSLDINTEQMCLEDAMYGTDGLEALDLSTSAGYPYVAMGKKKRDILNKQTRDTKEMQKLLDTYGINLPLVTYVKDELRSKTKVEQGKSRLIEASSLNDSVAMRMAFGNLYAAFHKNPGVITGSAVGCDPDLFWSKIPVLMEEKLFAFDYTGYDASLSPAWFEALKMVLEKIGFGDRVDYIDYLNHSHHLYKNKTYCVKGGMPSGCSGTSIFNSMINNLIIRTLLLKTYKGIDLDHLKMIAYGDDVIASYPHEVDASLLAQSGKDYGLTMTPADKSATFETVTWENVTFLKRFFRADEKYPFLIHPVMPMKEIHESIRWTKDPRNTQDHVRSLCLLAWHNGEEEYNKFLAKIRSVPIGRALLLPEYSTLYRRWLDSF
* hit, by the source's call; / = no result given; ! = repeats disagree.

SMILES	AID504770	MbtI inh	Mtb MenB inh	Polio RdRp inh
N#CCOC(=O)c1ccc(-c2cc(=O)c3ccccc3o2)cc1	-0.2	/	/	/
O=C(O)C1CCC(N2C(=O)C3C4C=CC(C4)C3C2=O)CC1 (stereo unspecified)	0.75	-6.4	-10.3	102.0
O=C(Nc1ccccc1)C1CCN(C(=O)/C=C/c2cn(Cc3ccccc3)nn2)CC1	-0.8	-13.6	-33.2	102.0
O=C1c2ccccc2C(=O)N1CCn1cnc2c(cnn2-c2cccc(Cl)c2)c1=O	-0.05	9.0	-26.1	101.0
O=C1ON=C(c2cccs2)/C1=C/C=C/c1ccccc1	0	/	-29.1	100.0
O=c1[nH]c2ccccc2c(O)c1-c1nc2ccccc2c(=O)[nH]1	1.55	-254.9	42.6*	104.0
CC(C)C/C(O)=C/c1nc2cc(Cl)ccc2oc1=O	-1.05	21.7	84.5*	101.0
Cc1ccc(NC(=O)Cn2cc(C#N)c3ccccc32)cc1	1.75	3.0	55.9*	102.0
CCCn1nnnc1SCC(=O)c1ccccc1	1.55	3.3	30.6*	103.0
COc1ccc(-n2nc3c(N4CCCC(C(=O)NCc5ccc(C)cc5)C4)nnc(C)c3c2C)cc1 (stereo unspecified)	/	/	/	89.0*
O=C1N=C(c2ccccc2)S/C1=C\c1cccs1	0.05	99.9*	-84.8	97.0
COc1cc(/C=N/NC(N)=O)cc(Br)c1OC	0.35	4.4	-8.1	106.0
O=S(=O)(c1ccccc1C(F)(F)F)N1CCNCC1	1.2	-8.8	-17.8	100.0
COc1ccccc1CNC(=O)c1nnc(Cc2ccc(F)cc2)o1	-0.8	-21.0	-17.4	100.0
Cc1noc(N)c1C(=O)OCc1c(F)cccc1Cl	0.15	-9.2	-7.6	105.0
CCN1CSC(=S)N(Cc2ccc(OC)cc2)C1	1.4	5.9	-72.6	101.0
O=C(O)COc1ccccc1/C=C1/SC(=S)N(Cc2ccco2)C1=O	2.65	/	/	/
Cc1cc(=O)oc2cc(OCC(=O)Oc3ccc4c(c3)OCO4)ccc12	-0.15	72.5	-0.2	83.0*
O=C1CSc2ccccc2N1Cc1n[nH]c(=S)n1Cc1ccccc1	-0.4	56.3*	-29.9	99.0
Cn1cc(NC(=O)NC2CCCCC2)c2ccccc2c1=O	1.2	-4.8	-24.6	22.0*
CCCCN(C)C(=O)C1CCC(CNS(=O)(=O)c2ccc3c(c2)CC(C)N3C(C)=O)CC1 (stereo unspecified)	/	/	/	15.0*
CC(C)(C)OC(=O)NCCN1CCNCC1	1.45	2.2	-30.2	101.0
CCN1C(=O)CC(OC(C)=O)C1=O (stereo unspecified)	0.2	66.0*	-17.4	103.0
O=C(O)Cc1n[nH]c(=O)c2ccccc12	-0.65	-9.1	36.6*	101.0
Cc1cccc2c(=O)n(CCNCc3ccccc3)c(C)nc12	-0.85	-17.1	-7.5	111.0
SMILES	AID504770	MbtI inh	Mtb MenB inh	Polio RdRp inh
CSc1nc(NC(C)C)nc(N(C)C(N)=O)n1	1.05	16.5	20.7	102.0
CCN(c1ccccc1)S(=O)(=O)c1ccc(C(=O)OCC#N)cc1	-0.4	-0.8	11.9	66.0*
Nc1cc(=O)[nH]c2n[nH]c(=S)n12	-0.4	99.6*	32.9*	101.0
Cc1ccc(C2C(C(=O)/C=C/c3ccccc3)=C(O)C(=O)N2CCO)cc1 (stereo unspecified)	-0.25	3.5	-299.3	102.0
Nc1ccc(C(=O)O)c(O)c1	-0.05	-49.7	8.2	99.0
Cc1ccc(C(=O)CC(NCCN2CCOCC2)C(=O)O)cc1 (stereo unspecified)	-0.2	/	32.9*	103.0
COc1ccccc1N1CCN(C(=O)Nc2cn(CC(C)C)c(=O)c3ccccc23)CC1	/	/	/	104.0
O=C1NC2=C(C(=O)NNC2)C(c2cccs2)N1 (stereo unspecified)	-0.25	28.6	13.1	101.0
O=C(c1cc2ccc3cccnc3c2[nH]1)N1CCc2ccccc21	-0.95	-4.9	-12.8	103.0
COc1ccccc1CNC(=O)CSc1ncc2c(n1)-c1cc(Cl)ccc1N(Cc1ccccc1)S2(=O)=O	/	/	/	-5.0*
O=C(O)COc1ccc(-c2nnco2)cc1	0.15	-0.9	-31.2	89.0*
COc1ccccc1C(=O)Nc1ccc(-c2cn3ccccc3n2)cc1	2	/	-37.2	98.0
COC(CNC(=O)Cn1nc(Cc2cccnc2)c2ccccc2c1=O)OC	0.45	-2.9	6.4	99.0
CCOC(=O)c1c(C)oc2nc(COC(=O)c3cc(-c4ccc(Cl)cc4)nc4ccccc34)nc(N)c12	-4.65*	-9.6	-22.6	105.0
O=C(O)CCC(=O)c1ccc(Br)cc1	-3.1*	-10.6	/	90.0*
O=C(OCc1nc2ccccc2s1)c1cccc(-n2cnnn2)c1	-0.15	2.9	14.4	110.0
COc1ccc(C(C(=O)NCc2ccccc2)N(Cc2ccco2)C(=O)c2cnccn2)cc1 (stereo unspecified)	-0.45	-6.2	36.4*	99.0
Cc1cccc(C)c1Nc1c(-c2ccccc2F)nc2cccc(C)n12	/	/	/	88.0*
Cc1cc(C(=O)N/N=C2\C(=O)c3cccc4cccc2c34)c(C)o1	0	4.5	-35.1	102.0
C=CCN1C(=O)/C(=C\c2ccc(N(CC)CC)cc2)C(=O)NC1=S	0.2	78.9*	-34.6	100.0
CC1=C/C(=N\OC(=O)Cc2ccccc2)C(C)=CC1=O	-1.1	3.0	-135.4	104.0
CN(C)Cc1n[nH]c(=S)o1	2.05	89.6*	-19.3	75.0*
CC(C)OC(=O)CN1C(=O)C(C)(C)Oc2ccc(C(=O)Nc3ccccc3)cc21	1.1	-0.4	25.4*	103.0
CCOC(=O)c1nnn(-c2nn3nnnc3c3ccccc23)c1C	0.7	13.6	32.3*	100.0
O=C(NC1CC1)c1cnn(-c2ccc(Cl)cc2)c1C(F)(F)F	0.1	/	/	/
SMILES	AID504770	MbtI inh	Mtb MenB inh	Polio RdRp inh
CCCCc1c(C(=O)O)cccc1C(=O)O	0.85	-4.3	26.6*	102.0
Cc1ccccc1NS(=O)(=O)c1ccc2[nH]cc(C(=O)NC3CCCC3)c(=O)c2c1	0.15	-356.7	0.0	100.0
O=C(N=Nc1c(O)[nH]c2cc3c(cc12)OCCCO3)C1CCCCC1	-0.75	3.2	-5.3	99.0
O=c1cc(CSc2ncccn2)c2cc3c(cc2o1)CCC3	-0.15	12.9	0.9	100.0
O=C(CCC(=O)c1ccc(F)cc1)c1ccc(F)cc1	-0.25	-12.9	3.1	105.0
O=C(NCc1ccc(-n2cccn2)cc1)c1cc(F)cc2c1OCOC2	-0.35	/	/	/
O=C(O)C1CSC2(CCN(Cc3ccccc3)CC2)N1 (stereo unspecified)	0	-3.4	37.7*	99.0
CCOC(=O)N1CCc2c(sc3c2c(=O)n(-c2ccc(F)cc2)c(=O)n3CC(=O)N(CC)CC)C1	-0.85	/	/	/
Cc1ccc(SCC(=O)O)cc1	-2.05	-8.8	/	104.0
